Assay results: PubChem BioAssay AID1210 (NMMLSC, 2008)
Active and inactive are the calls of the source.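 How the source made its calls: active means blocks over 70% of labeled estradiol binding at 10 µM, or over a set limit at 100 nM; inactive means the rest.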

Target: Estrogen receptor beta (Homo sapiens) (UniProt Q92731)
Assay: ERbeta ligand binders by competition, primary screen, cell-based, Cos7 ERbeta-GFP, flow cytometry (AID 1210);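 further: 0% = DMSO vehicle wells and 100% = complete loss of labeled estradiol signal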
Settings: fluorescent estrogen binding, at 10 µM, stronger effect = higher value

Sequence of Estrogen receptor beta (Homo sapiens) (Q92731 whole entry, looked up): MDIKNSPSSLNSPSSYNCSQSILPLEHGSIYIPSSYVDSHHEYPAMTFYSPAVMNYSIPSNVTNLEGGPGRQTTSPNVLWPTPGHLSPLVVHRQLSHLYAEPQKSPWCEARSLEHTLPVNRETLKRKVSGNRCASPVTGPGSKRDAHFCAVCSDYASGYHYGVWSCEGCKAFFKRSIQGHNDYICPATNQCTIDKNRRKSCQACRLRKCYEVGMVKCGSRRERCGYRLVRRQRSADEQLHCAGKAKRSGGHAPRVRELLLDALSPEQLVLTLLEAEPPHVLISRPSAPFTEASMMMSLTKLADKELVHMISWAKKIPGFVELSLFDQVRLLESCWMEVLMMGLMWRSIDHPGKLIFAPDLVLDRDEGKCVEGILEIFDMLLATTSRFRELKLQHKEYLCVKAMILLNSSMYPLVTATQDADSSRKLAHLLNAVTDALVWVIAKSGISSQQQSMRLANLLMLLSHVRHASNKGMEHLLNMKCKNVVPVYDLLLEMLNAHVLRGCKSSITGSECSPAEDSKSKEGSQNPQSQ

| SMILES | inhibition |
| --- | --- |
| COc1ccc(/C=N/NC(=O)c2nc(-c3ccccc3)cc(-c3ccccc3)n2)cc1O | 71% (active) |
| O=c1cc(-c2ccco2)oc2c1ccc1ccccc12 | 49% (inactive) |
| CC(C)CC(=O)Nc1ccc(C(=O)COc2ccc(-c3nnco3)cc2)cc1 | 44% (inactive) |
| CC1(C)Cc2c(sc3c4nnnn4c4nnnn4c23)CO1 | 23% (inactive) |
| COc1cc2c(c([N+](=O)[O-])c1)NC(c1ccc(Br)cc1)C1CC=CC21 (stereo unspecified) | 8% (inactive) |
| CCOc1cc2c(c([N+](=O)[O-])c1)NC(c1ccccc1)C1CC=CC21 (stereo unspecified) | 17% (inactive) |
| COc1ccc(C2CC(=O)Nc3ccccc3S2(=O)=O)cc1OC (stereo unspecified) | 5% (inactive) |
| Cc1c(Cc2ccccc2)c(=O)n2c([nH]c3ccccc32)c1C#N | 9% (inactive) |
| COC(=O)c1cnn2c(C(F)(F)F)cc(-c3ccco3)nc12 | 27% (inactive) |
| CCOC(=O)c1c(C)oc2c1c(C=NC1CCS(=O)(=O)C1)c(O)c1ccccc12 (stereo unspecified) | 38% (inactive) |
| Cc1cc(C)c(C(=O)COc2cccnc2[N+](=O)[O-])cc1C | 0% (inactive) |
| Cc1ccc(-c2nnc(-c3ccc(NC(=O)c4ccco4)cc3)o2)cc1 | 54% (inactive) |
| Oc1ccc2c(c1)c1c3n2CCNC3CCC1 (stereo unspecified) | 25% (inactive) |
| CCCNCC1COc2ccccc2O1 (stereo unspecified) | 51% (inactive) |
| C=CCn1c(COc2cccc(C)c2)nnc1SCC(=O)NC(=O)NCc1ccco1 | 31% (inactive) |
| CCOC(=O)C1=C(O)/C(=C\c2ccc(CNC(=O)C(=O)Nc3ccccc3)o2)N=C1C | 20% (inactive) |
